# Assay results published in PubChem BioAssay (NCATS).
# Inconclusive results are not listed. A number with no mark means an inactive call. Activity calls are given as the source filed them. Calls come from the whole dose curve; as a rule, active = well fitted inhibition curve with a large enough effect; inconclusive = small, poorly fitted or top-dose-only effect; inactive = flat fitted curve, though single readings scatter.
# Tested on: Zika virus NS2B-NS3 protease
# Test: Primary screen GU AMC qHTS for Zika virus inhibitors (AID 1347154); note: nearly all actives have a fitted effect of over 70% in size;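 for activity change, negative = inhibition: 0% = no-inhibitor control and -100% = no-enzyme control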
# Conditions: Zika NS2B-NS3 unlinked protease, AMC fluorogenic substrate; series mostly up to 54.1 µM; activity change, negative = inhibition: at the top concentration
# Description: Avindra Nath, Ph.D., National Institute of Neurological Disorders and Stroke (NINDS), Bethesda, MD
# Radhakrishnan Padmanabhan, Ph.D., Georgetown University (GU), Washington D.C.
# Zika Virus causes congenital defects, including microcephaly and is associated with Guillain-Barre syndrome, eningoencephalitis and myelitis in infected adult. […] Using a target-based approach, we hope to establish a screening paradigm to uncover novel, cell-active NS2B-NS3 protease (Zika Virus) specific inhibitors from NCATS' collection of small molecules using qHTS.
# Early Translation Branch (ETB)
# National Center for Advancing Translational Sciences (NCATS), Rockville, MD
# National Institute of Health (NIH), Bethesda, Maryland
# Padmanabhan lab provided the NS2B hydrophilic domain and NS3 protease domain in a noncovalent complex used for the unlinked assay. Control compound aprotinin is obtained from Thermo Scientific (#78432; Waltham, Massachusetts). NS2B-NS3 AMC substrate (Bz-Nle-Lys-Arg-Arg-AMC; Nle-KRR-AMC) purchased from Bachem (#I-1995; Torrance, CA). Ac-VKTGKR-AMC purchased from Genscript or Bachem, Ac-FAAGKR-AMC purchased from Genscript, Ac-GLVKRR-AMC purchased from Genscript, Ac-LKKR-AMC purchased from Genscript.
# GU AMC unlinked NS2B-NS3 protease qHTS protocol
# Briefly, 3 microL of Zika virus unlinked NS2B-NS3 protease (25 nM for linked final concentration), in assay buffer (10 mM Tris-HCl pH 8.0 with 0.01% Tween 20) was dispensed into a 1,536-well solid-bottom black plate (Greiner Bio One, Monroe, NC). […] Plates were then read immediately on a ViewLux High-throughput CCD imager (PerkinElmer, Waltham, MA) equipped with standard UV fluorescence optics (340(30) nm excitation, 450(20) nm emission) then incubated (room temperature, protected from light) for 15 minutes (~20% conversion). The change in fluorescence intensity over the 15-minute reaction period was normalized against no-inhibitor and no-enzyme controls and the resulting percent inhibition data were fitted to a 4-parameter Hill equation. Aprotinin was used as the intraplate control.
# Potency is the fitted concentration of half-maximal effect.
Compound,"activity change, negative = inhibition",Potency
Nc1[nH]nc2nnc(-c3c(-c4ccccc4)nn4ccccc34)cc12,-4.2%,
N#Cc1c(N(CC(=O)O)CC(=O)O)sc(C(=O)O)c1CC(=O)O,-10.5%,
Cc1cnc(-c2cc(N3CCN(C(=O)CCS(C)(=O)=O)CC3)ncc2Cl)c(C)c1,-16.3%,
C=CC(=O)Nc1cccc(Sc2nc(Nc3ccc(N4CCN(C)CC4)cc3)ncc2Cl)c1,24.3%,
CC(C)CN(C[C@@H](O)[C@H](Cc1ccccc1)NC(=O)O[C@H]1CO[C@H]2OCC[C@H]21)S(=O)(=O)c1ccc(N)cc1,-6.5%,
O=C1Nc2ccc(I)cc2C1=Cc1cc(Br)c(O)c(Br)c1,,12.1 µM (active)
Cc1ccc2c(c1)C(=O)[C@]1(O)CCN(c3ccccc3)C1=N2,4.97%,
O=C1CCCC(=O)C1C(=O)c1ccc(C(F)(F)F)cc1[N+](=O)[O-],-8.22%,
O=C(Nc1cccc2c(=O)cc(-c3nn[nH]n3)oc12)c1ccc(OCCCCc2ccccc2)cc1,,8.91 µM (active)
CNc1nc(-c2ccc3c(N)n[nH]c3c2)cc(N2C[C@@H](C(=O)NC3CCCCC3)CC[C@@H]2C)n1,-4.38%,
COc1nccc(-c2c(-c3ccc(F)cc3)ncn2C2CCNCC2)n1,-1.07%,
COc1cc2c(cc1OC)[C@@H]1Cc3ccc(OC)c(OC)c3CN1CC2,0.149%,
CCOC(=O)N1CCN([N+]([O-])=NOc2cc(ON=[N+]([O-])N3CCN(C(=O)OCC)CC3)c([N+](=O)[O-])cc2[N+](=O)[O-])CC1,-5.16%,
CC(C)(OCc1nn(Cc2ccccc2)c2ccccc12)C(=O)O,7.29%,
NC1(C(=O)N[C@@H](CCO)c2ccc(Cl)cc2)CCN(c2ncnc3[nH]ccc23)CC1,14.5%,
CC(C)(F)C[C@H](N[C@@H](c1ccc(-c2ccc(S(C)(=O)=O)cc2)cc1)C(F)(F)F)C(=O)NC1(C#N)CC1,-0.85%,
C[C@H]1[C@H](O)O[C@@H]2O[C@@]3(C)CC[C@@H]4[C@H](C)CC[C@@H]1[C@@]24OO3,6.63%,
CCn1c(-c2nonc2N)nc2cncc(CNC3CCNCC3)c21,-0.745%,
CN1C(=O)C[C@H](C(=O)N[C@@H](Cc2cnc[nH]2)C(=O)N2CCC[C@@H]2C(N)=O)NC1=O,1.52%,
Cc1nc(NC(=O)N2CCC[C@@H]2C(N)=O)sc1-c1csc(C(C)(C)C)n1,0.125%,

Compound,"activity change, negative = inhibition",Potency
CN(C)CCOc1ccc(C(=C(CCCl)c2ccccc2)c2ccccc2)cc1,2.7%,
CC1=C(C(=O)Nc2cc3cn[nH]c3cc2F)C(c2ccc(C(F)(F)F)cc2)CC(=O)N1 (stereo not given),12%,
C#CCN(C)CC1=Cc2ccccc2Oc2ccccc21,-19.8%,
CN(C)c1nc(Cc2ccc(NC(=O)c3ccc(C(F)(F)F)cc3)cc2)nc(N(C)C)c1CC(=O)O,9.83%,
CCC[C@H](N[C@@H](C)C(=O)N1[C@@H]2CCCC[C@H]2C[C@H]1C(=O)O)C(=O)OCC,4.11%,
CCCCCOC(=O)Nc1nc(=O)n([C@@H]2O[C@H](C)[C@@H](O)C2O)cc1F (stereo not given in full),-18.4%,
OC(c1cc(C(F)(F)F)nc2c(C(F)(F)F)cccc12)C1CCCCN1 (stereo not given),11.7%,
O=C(Nc1ncc(SCCN2CCCC2)s1)[C@]1(c2ccc(S(=O)(=O)C3CC3)cc2)C[C@@H]1C1CCCCC1,-10.1%,
O=c1cc(-c2ccc(O)c(O)c2)oc2cc(O)cc(O)c12,-16.4%,
CC1(C)OC2CC3C4CC(F)C5=CC(=O)C=CC5(C)C4C(O)CC3(C)[C@]2(C(=O)CO)O1 (stereo not given in full),8.05%,
CSc1cccc(Nc2ncc3cc(-c4c(Cl)cccc4Cl)c(=O)n(C)c3n2)c1,2.96%,
NCc1c[nH]c(=S)n1[C@H]1CCc2c(F)cc(F)cc2C1,13.5%,
Cc1ccccc1C(C(=O)NC1CCCCC1)N(C(=O)CNc1ccc(C#N)cc1)c1cccc(F)c1 (stereo not given),5.34%,
C[C@@]1(C(=O)Nc2ccc(F)nc2)CCCN1c1nc(Nc2cc(C3CC3)[nH]n2)c2cccn2n1,10.3%,
O=C(NCCCCN1CCOCC1)c1cc2ccccc2o1,13.6%,
CN[C@@H]1[C@@H](O)[C@@H](O[C@@H]2[C@@H](O)[C@H](O[C@H]3O[C@H](CN)[C@@H](O)[C@H](O)[C@@H]3O)[C@@H](N)C[C@@H]2NC(=O)[C@@H](O)CN)OC[C@]1(C)O,6.42%,
O=S(=O)(NCCNCC=Cc1ccc(Br)cc1)c1cccc2cnccc12,6.5%,
COc1cc(F)c(C(C)C)cc1-c1ccc(C(F)(F)F)cc1CN1C(=O)O[C@H](c2cc(C(F)(F)F)cc(C(F)(F)F)c2)[C@@H]1C,-3.8%,
CC(C)c1c(C(=O)Nc2ccccc2)c(-c2ccccc2)c(-c2ccc(F)cc2)n1CC[C@H](O)C[C@@H](O)CC(=O)O,-1.98%,
CCCCC(C=O)NC(=O)C(CC(C)C)NC(=O)OCc1ccccc1 (stereo not given),10.2%,
